PubChem BioAssay (NCI)
This is part of a sample that, as a whole, favours compounds with a hit. Of some 83,000 tested, about 20% had one in any assay.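 Compound tested at a single concentration for 48 hours in 96-well plates; a percent growth value below 10 was scored as active.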 The source made the active and inactive calls.

These compounds were tested on M14 melanoma (assay: NCI-60 one-dose screen, 48 h (100 = growth as untreated, 0 = no growth, -100 = all killed)). Details: 10 µM unless noted.

| SMILES | growth |
| --- | --- |
| N#C/C(=C1C=C/C(=N/O)C(Cl)=C/1)c1ccc(Cl)cc1 | 85.1% (inactive) |
| c1coc(CNc2ccnc(Nc3ccc(OCCN4CCCCC4)cc3)n2)c1 | 102% (inactive) |
| C=C1CCC2C(C)(CO)C(O)CCC2(C)C1C/C=C1/C(=O)OCC1O/C=C/c1ccccc1 (stereo unspecified) | 86.1% (inactive) |
| C=C(C)[C@@H]1CC[C@]2(C(=O)N3CCNCC3)CC[C@]3(C)[C@H](CC[C@@H]4[C@@]5(C)C/C(=C/c6ccncc6)C(=O)C(C)(C)[C@@H]5CC[C@]43C)[C@@H]12 | 108% (inactive) |
| CCOC(=O)C1C(=O)C=C(c2ccc(OC)cc2)CC1c1sc(N(C)Cc2ccccc2)nc1Cl (stereo unspecified) | 87.6% (inactive) |
| COc1cc(/C=C/C(=O)/C=C/c2cc(OC)c3c(c2)OCO3)cc2c1OCO2 | 31.2% (inactive) |
| C[n+]1c(/C=C/c2c(O)ccc3ccccc23)ccc2ccccc21 | 34.3% (inactive) |
| CCN(CC)CCC(CNc1c2ccc(Cl)cc2nc2ccc(OC)cc12)c1ccccc1 (stereo unspecified) | -87.9% (active) |
| C=C1CC2(OC1=O)C(=O)N(CCCN1C(=O)C3(CC(=C)C(=O)O3)c3ccccc31)c1ccccc12 (stereo unspecified) | 19.1% (inactive) |
| CN(CCCCCl)P(=O)(OCc1ccc([N+](=O)[O-])o1)C(F)(F)C[C@H](NC(=O)CNC(=O)c1ccc(N=[N+]=[N-])cc1)C(=O)NCCc1ccc(O)cc1 (stereo partly specified) | 90% (inactive) |
| COc1ccc(C(=O)N2NC(=O)/C(=C/c3ccc(Br)cc3)N=C2c2ccccc2)cc1 | 79.2% (inactive) |
| N#Cc1c(-c2ccccc2)cc(-c2ccccc2)n(CC(=O)NO)c1=O | 64.8% (inactive) |
| COc1ccc(Nc2ncccc2C(=O)NCc2cn(Cc3cccc(Oc4ccccc4)c3)nn2)c(OC)c1 | 14.2% (inactive) |
| N/C(=N\S(=O)(=O)c1ccccc1)Nc1nc2ccccc2s1 | 101% (inactive) |
| O=S(=O)(NCCCNc1nccc(-n2ccc3cccnc32)n1)c1cccc(C(F)(F)F)c1 | 107% (inactive) |
| COc1cc(NC(N)=NCCC(C)(C)Oc2ccc(C(F)(F)F)cc2)ncc1C#N | -68.3% (active) |
| COc1ccc2c(c1)[nH]c(=O)c1c3cc(OC)ccc3cn21 | 25.4% (inactive) |
| FC(F)(F)c1cccc(-c2cn3c(ccc4ccccc43)n2)c1 | 95.4% (inactive) |

| SMILES | growth |
| --- | --- |
| COc1ccc(CN2CCc3c(Sc4ccccc4)nc(N)nc3C2=O)c(OC)c1 | 61.7% (inactive) |
| COc1ccc(Nc2ncccc2C(=O)NCc2cn(Cc3cccc(Oc4ccccc4)c3)nn2)cc1 | 38.7% (inactive) |
| CCN(CC)CCC(CNc1ccnc2cc(Cl)ccc12)c1ccc(Cl)cc1 (stereo unspecified) | -80.2% (active) |
| Cc1ccc(S(=O)(=O)C2=C3C(=C(c4ccccc4)c4ccccc43)CN(S(=O)(=O)c3ccc(C)cc3)C2)cc1 | 70.7% (inactive) |
| O=C1C(Cl)=C(Nc2ccccn2)C(=O)c2ccccc21 | 89.5% (inactive) |
| COc1cc(/C=C/C(=O)N2CCN(C(=O)/C=C/c3cc(OC)c(OC)c(OC)c3)CC2)cc(OC)c1OC | 97.1% (inactive) |
| c1ccc(-c2nnc(-c3ccccn3)s2)nc1 | 82.8% (inactive) |
| Cc1c(C(=O)/C=C/c2csc3ccccc23)[n+](=O)c2ccccc2n1[O-] | 62.9% (inactive) |
| O=C(NCCNc1nccc(-n2ccc3cccnc32)n1)c1ccc(C(F)(F)F)cc1 | 102% (inactive) |
| C=C(C)[C@@H]1C[C@@H]2Cc3cc(Cl)ccc3N1O2 | 95.3% (inactive) |
| O=S(=O)(CC(O)(c1ccccc1)c1ccccc1)CC(O)(c1ccccc1)c1ccccc1 | 95.2% (inactive) |
| NC1=NC(SCc2ccccc2CCl)c2ncn(Cc3ccccc3CCl)c2N1 (stereo unspecified) | 40% (inactive) |
| C=C[C@@H]1C[C@@H]2Cc3c(C)cc(C)cc3N1O2 | 104% (inactive) |
| COc1cc(/C=N\NC(=O)CN2CCN(c3cc4c(cc3F)c(=O)c(C(=O)N/N=C/c3cc(OC)c(OC)c(OC)c3)cn4C3CC3)CC2)cc(OC)c1OC | 18.2% (inactive) |
| Fc1ccc(-c2nc(-c3nc4ncccc4[nH]3)cc3c2[nH]c2ccccc23)cc1F | 78.8% (inactive) |
| COc1cc(-c2nc(-c3nc4ccc(Cl)cc4[nH]3)cc3c2[nH]c2ccccc23)cc(OC)c1OC | 71.7% (inactive) |
| C=C(C)[C@@H]1C[C@@H]2Cc3ccc(Cl)c(C)c3N1O2 | 105% (inactive) |
| CCCCCCCCC(C)OC(=O)c1nn(C(C)=O)c2ccccc12 (stereo unspecified) | 101% (inactive) |
